Calls of active or inactive are those of the source. How the source made its calls: active means hit-call score of the fitted dose curve at least 0.9, where 1 is the maximum; inactive means score below 0.9.

The assay is described as follows: Tanguay_ZF_120hpf_ANY: Oregon State University Tanguay Lab 120 Hour Post-fertilization zebrafish Assay for Any Mortality and Malformation (AID 2284404). The method, then: Tanguay_ZF_120hpf is a whole embryo, multiplexed endpoint assay using zebrafish larvae exposed for 120 hours post fertilization on a 96-well plate.Tanguay_ZF_120hpf_ANY is one of one assay component(s) measured or calculated from the Tanguay_ZF_120hpf assay. It is designed to make measurements of developmental malformations and mortality as detected with brightfield microscopy and combines scoring from 13 other assay components measuring more specific morphologies.Data from the assay component Tanguay_ZF_120hpf_ANY was analyzed into 1 assay endpoints. This assay endpoint, Tanguay_ZF_120hpf_ANY, was analyzed in the positive analysis fitting direction relative to DMSO as the negative control and baseline of activity. Using a type of morphology reporter, gain-of-signal activity can be used to understand changes in developmentals as they relate to the whole embryo. To generalize the intended target to other relatable targets, this assay endpoint is annotated to the zebrafish development intended target family, where the subfamily is embryonic morphogenesis and mortality.
Zebrafish husbandry: Tropical 5D wild-type adult zebrafish were housed in at an approximate density of 1000 per 100 gallon tank at the Sinnhuber Aquatic Research Laboratory, Oregon State University, Corvallis, OR. Each tank was kept at standard laboratory conditions of 28C on a 14-h light/10-h dark photoperiod in fish water consisting of reverse osmosis water supplemented with a commercially available salt (Instant Ocean). Spawning funnels were placed into the tanks the night prior, and embryos were collected and staged. To increase bioavailability, the chorion was enzymatically removed using pronase (63.6mg/ml, >/= 3.5U/mg, Sigma-Aldrich: P5147) at 4 hours post fertilization (hpf) using a custom automated dechorionator.Chemical exposures: Six hpf dechorionated embryos were placed 1 embryo per well in a 96-well plate prefilled with 90 ul of EM using automated embryo placement systems (AEPS). Ten microliters of each row of dilution plate 2 was added to 2 exposure plates. The final DMSO concentration used was 0.64% (vol/vol). Thirty-two embryos were also exposed to 5uM trimethyltin chloride (positive control). Plates were sealed to prevent evaporation and foil covered to reduce light exposure and kept in a 28C incubator. Embryos were statically exposed until 120 hpf. At 24 hpf, embryos were assessed for photomotor response using a custom photomotor response analysis tool (PRAT) and for developmental toxicity endpoints (MO24: mortality at 24 hpf, DP: developmental progression, SM: spontaneous movement, and NC: notochord distortion). At 120 hpf, locomotor activity was measured using Viewpoint Zebralab and assessed for 13 endpoints. Zebrafish acquisition and analysis program (ZAAP), a custom program designed to inventory, acquire, and manage zebrafish data, was used to collect developmental endpoints as either present or absent (i.e., binary responses were recorded). If mortality occurred for an embryo (at either 24 or 120 hpf), the non-mortality endpoints were not measured.
As to `FC(F)(F)C(F)(C(F)(F)F)C(F)(F)C(F)(F)CC1CO1` (centres undefined), the outcome was inactive.
As to `O=C(O)C(F)(F)C(F)(F)C(=O)O`, the compound was classed as inactive.
For the compound `O=S(=O)(F)C(F)(F)C(F)(F)C(F)(F)C(F)(F)C(F)(F)C(F)(F)C(F)(F)C(F)(F)F`, the outcome was inactive.
As for `NC(=O)C(F)(F)C(F)(F)F`, the outcome was inactive.
Consider `O=C(O)C(F)(OC(F)(F)C(F)(F)C(F)(F)F)C(F)(F)F` (centres undefined), for which the outcome was inactive.
In the case of `OCC(F)(F)OC(F)(F)C(F)(F)OC(F)(F)C(F)(F)OC(F)(F)CO`, the half-maximal activity concentration (AC50) is 18 µM (active).
On to `CC(O)C(F)(F)C(F)(F)F` (centres undefined), for which the outcome was inactive.
With `OCC(F)(F)OC(F)(F)C(F)(F)OC(F)(F)CO`, the outcome was inactive.
With `O=C(O)C(F)(F)OC(F)(F)C(F)(F)OC(F)(F)F`, the result was inactive.
As to `O=C(O)C(F)(F)OC(F)(F)C(F)(F)OC(F)(F)C(=O)O`, the call was inactive.
Take `COC(=O)C(F)(F)C(F)(F)OC(F)(C(F)(F)F)C(F)(F)OC(F)=C(F)F` (centres undefined): the AC50 is 22.2 µM (active).
`C=CC(=O)OCC(F)(F)C(F)F`: the half-maximal activity concentration (AC50) is 23.3 µM (active).
For the compound `O=C(O)C=CC(F)(C(F)(F)F)C(F)(F)F`, the compound was called inactive.
For `OCC(F)(F)OC(F)(F)C(F)(F)OC(F)(F)C(F)(F)OC(F)(F)F`, the result was inactive.

The term AC50 denotes the concentration at which the activity in the assay is half-maximal.
